The subject of one experiment is C33A. As to the kind of experiment: Primary qHTS to identify gynecologic anti-cancer compounds using libraries of approved drugs and bioactive compounds (AID 1345084). Also: nearly all actives have a fitted effect of over 55% in size. As to conditions: Gynecologic cancer cell panel viability, ATPlite luminescence, 48 h; series mostly up to 57.5 µM. The method in brief: (§1)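 ATP-based viability (ATPlite), 1,000 cells/well, 16 h pre-incubation, 48 h compound at 37 C, 5% CO2, 15 min RT before read.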
(In general: In qHTS, concentration-response curves come from the screen itself.)

A further experiment concerns CAOV3. The experiment is described as above. To be noted: Gynecologic cancer cell panel viability, ATPlite luminescence, 48 h; series mostly up to 57.5 µM. The method in brief:
as §1

The subject of a further experiment is Es-2. The experiment is described as above. As to conditions: Gynecologic cancer cell panel viability, ATPlite luminescence, 48 h; series mostly up to 57.5 µM. The method in brief: as §1
For a further experiment, the system named is HeLa. The description is as above. To be noted: Gynecologic cancer cell panel viability, ATPlite luminescence, 48 h; series mostly up to 57.5 µM. The method in brief:
as §1
For orientation: ATP-based viability assays read luminescence as a measure of living cells.

Another experiment has as its system Hek293T. The description is as above. To be noted: Gynecologic cancer cell panel viability, ATPlite luminescence, 48 h, control line for the selectivity index; series mostly up to 57.5 µM. The method in brief:
as §1

A further experiment relates to JEG-3. Described as above. To be noted: Gynecologic cancer cell panel viability, ATPlite luminescence, 48 h; series mostly up to 57.5 µM. The method, boiled down:
as §1

For the next experiment, the system named is OV90. The experiment is described as above. As to conditions: Gynecologic cancer cell panel viability, ATPlite luminescence, 48 h; series mostly up to 57.5 µM. The method, boiled down: as §1
In a further experiment the test system is PA-1. The description is as above. As to conditions: Gynecologic cancer cell panel viability, ATPlite luminescence, 48 h; series mostly up to 57.5 µM. The method in brief:
as §1

The next experiment concerns SKOV3. Described as above. To be noted: Gynecologic cancer cell panel viability, ATPlite luminescence, 48 h; series mostly up to 57.5 µM. The method in brief: as §1
A further experiment has as its system Tov-21-G. The description is as above. As to conditions: Gynecologic cancer cell panel viability, ATPlite luminescence, 48 h; series mostly up to 57.5 µM. The method in brief: as §1
For another experiment, the system named is Tov112D. The experiment is described as above. To be noted: Gynecologic cancer cell panel viability, ATPlite luminescence, 48 h; series mostly up to 57.5 µM. The method in brief:
as §1

The next experiment relates to CASKI. Described as above. As to conditions: Gynecologic cancer cell panel viability, ATPlite luminescence, 48 h; series mostly up to 57.5 µM. The method in brief: as §1
The nature of experiment [1]: qHTS assay to identify inhibitors of the type 1 interferon - major histocompatibility complex class I in skeletal muscle: Counter screen cell viability and HiBit confirmation (AID 1347412). Also: nearly all actives have a fitted effect of over 60% in size. As to conditions: iHSKM muscle cells + IFN-b, HiBiT or CellTiter-Glo, 24 h; HiBiT. The method, boiled down:
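Myoblasts (C25cl48, HLA-B HiBiT) seeded in medium without dexamethasone, IFN-b 4 ng/ml added except unstimulated columns; 1 hr later compounds pinned (12-pt 1:3, top 46 uM final). Incubated 24 hrs, lysed 10 min, luminescence measured.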

Each structure is given as a SMILES string. Inconclusive results are not listed. A number with no mark means an inactive call. Activity calls are given as the source filed them. Calls follow the shape of the dose curve; as a rule, active = well fitted curve in the direction sought with a large enough effect; inconclusive = small, poorly fitted or top-dose-only effect, or another doubt; inactive = no such curve, though single readings can be large; an effect the other way counts as inactive or inconclusive.
Potency is read from the fitted curve at half-maximal effect.

Turning to `COc1cc2c(cc1OC)N1C(=O)C[C@]34C=CCN5CC[C@@H]2[C@@H](CC3)[C@]514`, the Potency result with C33A, in the experiment with CAOV3, with Es-2, in the experiment on HeLa, with Hek293T and in the experiment with JEG-3 was “inactive” each time. The Potency entry in the experiment with OV90, in the experiment on PA-1, with SKOV3, in the experiment on Tov-21-G and in the experiment on Tov112D was “inactive” each time.

Consider `COc1cc(NC(=O)Nc2cccc(CNC(=O)O[C@H]3CCOC3)c2)ccc1-c1cnco1`, for which the Potency entry in the experiment with C33A, in the experiment with CAOV3, in the experiment with JEG-3 and with Tov112D was “inactive” each time. For the same molecule, the Potency is 1.41 µM (active) in the experiment on PA-1 and 8.91 µM (active) with Tov-21-G.

Take `CC1=CC2C(CC1OC1OC(CO)C(O)C(O)C1O)C(C)CC(=O)C2C(C)C` (configuration not stated): the Potency result in the experiment on C33A, with CAOV3, in the experiment on Es-2, in the experiment on HeLa, in the experiment on Hek293T and in the experiment with JEG-3 was “inactive” in each case. Besides, the Potency entry in the experiment with OV90, in the experiment on PA-1, in the experiment on SKOV3, in the experiment with Tov-21-G and in the experiment on Tov112D was “inactive” each time.

As for `CN1C2CCC1CC(OC(=O)[C@H](CO)c1ccccc1)C2` (some centres not stated), the Potency result with C33A, with CAOV3, in the experiment on CASKI, in the experiment with Hek293T and in the experiment on JEG-3 was “inactive” each time.

Turning to `CC1=C(CO)C(=O)O[C@@H]([C@@H](C)[C@H]2CC[C@H]3[C@@H]4C[C@H]5O[C@]56[C@@H](O)C=CC(=O)[C@]6(C)[C@H]4CC[C@]23C)C1`, the Potency in the experiment on C33A was 4.47 µM (active); in the experiment with CAOV3, 8.91 µM (active); with Es-2, 11.2 µM (active); in the experiment on Hek293T, 11.2 µM (active); in the experiment with SKOV3, 8.91 µM (active); in the experiment with Tov-21-G it was 7.08 µM (active). In addition, the Potency in the experiment with Tov112D was 10 µM (active); in [1], 0.883 µM (active).

As to `CNCc1ccc(-c2cc(-c3nc(-c4ccc(S(=O)(=O)C(C)C)cc4)cnc3N)on2)cc1`, the Potency entry with C33A and in the experiment on JEG-3 was “inactive” in each case. For the same molecule, the Potency in the experiment with CAOV3 is 14.1 µM (active); in the experiment with Es-2 it was 8.91 µM (active); in the experiment on PA-1, 11.2 µM (active); with SKOV3, 3.16 µM (active); with Tov-21-G, 1.58 µM (active).

With `COc1cc(O)cc(C)c1C(=O)O[C@@H]1[C@H](O)[C@@H](CO)O[C@H]1n1ccc(=O)[nH]c1=O`, the Potency entry in the experiment with C33A, in the experiment on CAOV3, in the experiment with CASKI, with HeLa, with JEG-3 and in the experiment with OV90 was “inactive” in each case. For the same molecule, the Potency result in the experiment on SKOV3 and in the experiment with Tov112D was “inactive” in each case. Also, the Potency with PA-1 is 3.98 µM (active).

Turning to `CC1(C)CC(NC(=O)C(=O)Nc2ccc(Br)cc2)CC(C)(C)N1`, the Potency entry in the experiment with C33A, in the experiment with CAOV3, in the experiment on JEG-3 and in the experiment on OV90 was “inactive” throughout. In the experiment with HeLa, the Potency was 14.1 µM (active).

Regarding `CC(C)Oc1ccc(C(=O)NC(CNC(=O)CN(C)C)Cc2ccc(-c3cn4cccc(C(C)O)c4n3)cc2)cc1Cl` (configuration not stated), the Potency result with C33A, with CAOV3, in the experiment on JEG-3, in the experiment with OV90 and with SKOV3 was “inactive” in each case. Also, the Potency in the experiment with HeLa was 0.251 µM (active); in the experiment on PA-1, 0.316 µM (active); in the experiment with Tov112D it was 0.316 µM (active).

In the case of `COC(C(=O)N1Cc2[nH]nc(NC(=O)c3ccc(N4CCN(C)CC4)cc3)c2C1)c1ccccc1` (configuration not stated), the Potency entry in the experiment on C33A, in the experiment with Es-2 and with JEG-3 was “inactive” each time. In addition, the Potency was 1.41 µM (active) with CAOV3, 7.94 µM (active) with PA-1, 17.8 µM (active) in the experiment with SKOV3 and 12.6 µM (active) with Tov-21-G.

For the molecule `CC(C)(C)Nc1nc(Nc2ccc(C(N)=O)cc2)cc(N)c1C#N`, the Potency in the experiment on C33A was 25.1 µM (active). Moreover, the Potency result in the experiment on CAOV3, in the experiment on Es-2, in the experiment on JEG-3, in the experiment on OV90 and with Tov112D was “inactive” each time.

As for `O=C(/C=C\n1cnc(-c2cc(C(F)(F)F)cc(C(F)(F)F)c2)n1)N1CC(F)(F)C1`, the Potency entry in the experiment on C33A and in the experiment on OV90 was “inactive” throughout. Also, the Potency in the experiment with CAOV3 was 2.82 µM (active); in the experiment with Es-2, 3.16 µM (active); in the experiment with HeLa it was 17.8 µM (active); with Hek293T, 1.58 µM (active); with PA-1, 1.41 µM (active).

Consider `C=C(C(=O)OC)C1C(O)CC2(C)C(O)CCC(=O)C2C1O` (configuration not stated), for which the Potency result with C33A, in the experiment with CAOV3, in the experiment on CASKI, in the experiment on Hek293T, in the experiment with JEG-3 and in the experiment with OV90 was “inactive” in each case.

As to `COc1ccc(Oc2cc(C)c(-c3csc(NC(=O)c4ccncc4)n3)c(C)c2)cc1`, the Potency entry with C33A, with CAOV3 and with Tov112D was “inactive” throughout. Moreover, the Potency is 0.891 µM (active) with CASKI and 1 µM (active) in the experiment with SKOV3.

For the molecule `C[C@@H]1O[C@@H](O[C@H]2[C@H](O)[C@@H](O)[C@H](OC3CCC4(C)C5CCC(C)(C(CO)OC6OC(CO)C(O)C(O)C6O)CC5=CCC4C3(C)C)O[C@@H]2CO)[C@H](O)[C@H](O)[C@H]1O` (some centres not stated), the Potency result in the experiment on C33A, in the experiment on CASKI, in the experiment with Es-2, in the experiment on HeLa, in the experiment on Hek293T and with JEG-3 was “inactive” throughout. Further, the Potency entry in the experiment with OV90, in the experiment on PA-1, in the experiment with SKOV3, in the experiment with Tov-21-G and in the experiment with Tov112D was “inactive” each time.
